Screens deposited in PubChem by National Center for Advancing Translational Sciences (NCATS).
TDP-43 rescue: qHTS of TDP-43 Inhibitors: NCGC Sytravon Library Screen | 0.45% of 45,000 active | yeast TDP-43 toxicity rescue, BacTiter-Glo growth, 24 h | AID 1347073, 2019 | Potency, µM (top dose mostly 46.1 µM), usual class: activators; active means well fitted activation curve with a large enough effect; further: 0% is about no effect; nearly all actives have a fitted effect of over 55% in size
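TDP-43-expressing yeast, pregrown in raffinose, seeded at OD600 0.02 in galactose medium with compound for 24 hr at 30 deg C. Growth read by BacTiter-Glo luminescence, so rescue of toxicity appears as activation.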
* marks the source's active call; other numbers are inactive results; i = inactive. The entries come from a sample that favours hits as a whole. Potency means the concentration at half of the fitted maximal effect.

SMILES | TDP-43 rescue
O=C(O)c1nn(CCOc2c(Cl)cccc2Cl)c(=O)c2ccccc12 | i
CC(=O)CSc1ncnc2scc(-c3ccc(F)cc3)c12 | i
CCOc1cc(-c2nc(C)c(C(C)=O)n2O)ccc1OCC(=O)Nc1ccccc1 | 11µM*
COc1cccc(C(O)c2nc(-c3ccccc3C)cs2)c1 (centres undefined) | 11µM*
COc1ccccc1-c1nc2cc3ccccc3cc2nc1-c1ccccc1OC | i
Fc1ccc(-c2csc(N3CCOCC3)n2)cc1 | i
Cn1c(/C(C#N)=C/c2ccccc2Br)nc2ccccc21 | i
CC(=O)c1ccc(Sc2nnnn2-c2ccccc2)c([N+](=O)[O-])c1 | 20µM*
COC(=O)c1cc2oc3ccccc3c2n1Cc1ccccc1Cl | i
CSc1ccccc1C(=O)Nc1ccc2c(c1)CCC2 | i
Cc1cccc(C)c1NC(=O)/C(C#N)=C/c1ccsc1 | 20µM*
CCc1ccc(N(CC)C(=O)c2ccc3c(=O)n4c(nc3c2)CCCCC4)cc1 | i
O=C(Cc1ccccc1)Nc1ccc(F)cc1 | i
COc1cc(/C=C/C(=O)c2ccc3c(c2)OCCO3)cc(Br)c1OCC(=O)N(C)C | 16µM*
COc1ccc(Br)cc1CNC(=O)C1CCN(c2nnc(-n3cccc3CNc3ccc(C)cc3)s2)CC1 | i
Cc1c(CCNC(=O)C(C)(C)C)sc2nc(-c3ccc(F)cc3)nn12 | i
O=S(=O)(c1cc(C(F)(F)F)ccc1Cl)N1CCN(c2ncnc3ccccc23)CC1 | i
CC1CCN(CC(C)OC(=O)c2ccco2)CC1 (centres undefined) | i
COc1ccc(CCNC(=O)C(C)n2nc(C)c3sc4ccccc4c3c2=O)c(OC)c1 (centres undefined) | i
COc1ccc(-c2nc(CNS(=O)(=O)c3ccccc3)cs2)cc1 | i
CCCCOc1ccc(CNC(=O)C2CCN(c3nnc(-n4cccc4CNc4ccc(C)cc4)s3)CC2)cc1 | i
Oc1c(Cl)cc(Cl)cc1/C=C/c1ccc2cccc(O)c2n1 | i
COCCCn1c(SCC(=O)Nc2ccc(NC(C)=O)cc2)nc2sc3c(c2c1=O)CCC3 | i
O=C(CCl)N=c1sccn1Cc1ccc(Cl)cc1Cl | 20µM*
O=[N+]([O-])c1ccc(-c2nc(-c3cccs3)c(-c3cccs3)[nH]2)cc1 | 3.2µM*
SMILES | TDP-43 rescue
COc1ccc(C(=O)N(Cc2sccc2C)C2CCS(=O)(=O)C2)cc1Cl (centres undefined) | i
CCOc1ccc(NC(=O)CNC(=O)COc2ccccc2)cc1 | i
O=C(Cc1cccc(F)c1)Nc1ccc2c(c1)CCC2 | i
O=C(Nc1nccs1)c1cc2c(s1)CCCCC2 | 7.1µM*
N#C/C(=C\c1ccc(N2CCOCC2)o1)C(=O)Nc1ccc(O)cc1 | i
COc1ccc(C)cc1NC(=O)c1sc2nc(C)nc(N3CCOCC3)c2c1C | i
Cc1nc([N+](=O)[O-])c(C(=O)OCc2ccccc2)n1C | i
CCc1ccc(-n2c(SCc3ccccc3C)nc3[nH]ncc3c2=O)cc1 | i
OC(CNc1ncnc2sccc12)c1ccccc1 (centres undefined) | i
O=C(Nc1ccccc1F)c1csc(COCCO)n1 | i
COc1cccc(CNC(=O)CCc2nnc3n(C)c(=O)c4sccc4n23)c1 | i
CC1(C(=O)O)CCCN(C(=O)C2(c3ccc(Cl)cc3)CCCC2)C1 (centres undefined) | 14µM*
CCOP(=O)(NC12CC3CC(CC(C3)C1)C2)NC12CC3CC(CC(C3)C1)C2 | i
COCCNC(=O)C1CCCN(C(=O)C2(c3ccc(Cl)cc3)CCCC2)CC1 (centres undefined) | i
O=C1CC(N2CCN(c3cccc(C(F)(F)F)c3)CC2)C(=O)N1c1ccccc1F (centres undefined) | 16µM*
O=C(Nc1ccc2c(c1)CCC2)c1cccc(F)c1 | 16µM*
COc1cc(/C=N/NC(=O)CN2CCCCC2)ccc1OCc1ccccc1 | i
O=S(=O)(NCc1csc(-c2ccccc2)n1)c1ccccc1 | i
COc1cc(Cl)cc(/C=C/c2ccc3ccccc3n2)c1OC(C)=O | 13µM*
COC(=O)c1ccc(COc2ccc(/C=N/O)cc2OC)o1 | i
CC(C)CNC(=O)c1cccc2c(-c3cccnc3)coc12 | i
Cc1ccc(CSC2=Nc3ccccc3C3=NC(CC(=O)NC4CCCCC4)C(=O)N23)cc1 (centres undefined) | i
O=C(O)c1nn(CCOc2cccc(Br)c2)c(=O)c2ccccc12 | 18µM*
COc1ccc(N2CCC(CNC(=S)Nc3cccc(C)c3)C2)cc1 (centres undefined) | 14µM*
O=C(NCC1CCOCC1)c1cccc2c(-c3cccnc3)coc12 | i
SMILES | TDP-43 rescue
O/N=C/c1ccc(OCc2ccccc2)c(Br)c1 | 11µM*
CC(=O)Nc1ccc(NC(=O)c2c(C)nn(Cc3ccccc3Cl)c2C)cc1 | i
CC1CN(C(=O)CS(=O)(=O)Cc2ccccc2)CC(C)O1 (centres undefined) | i
Nc1ccc2oc(Cc3ccc(Cl)cc3)nc2c1 | i
O=S(=O)(NCc1csc(-c2ccccc2)n1)c1cccc(F)c1 | i
COc1c(OC(C)=O)ccc(/C=C/c2ccc3cccc(OCc4ccccc4)c3n2)c1[N+](=O)[O-] | i
CCOC(=O)N1CCC(NC(=O)c2ccc3c(c2)N(Cc2ccc(F)cc2)C(=O)c2ccccc2S3(=O)=O)CC1 | i
CN(C(=O)c1cccc(COc2ccc(Cl)cc2Cl)c1)c1ccccc1 | i
CC(C)Cc1nnc(NC(=O)c2cc3c(s2)CCC3)s1 | i
CCOC(=O)c1c(N)sc(N)c1C(=O)OCC | i
Cc1ccc(N=c2c([N+](=O)[O-])nn(-c3ccc4c(c3)OCCO4)n2O)cc1F | i
Cc1cccc(NC(=O)C2CCN(c3nnc(-n4c(C)ccc4C)s3)CC2)c1C | i
CCOC(=O)COc1ccccc1/C=N/O | i
Oc1ccc(N2CCN(c3ccnc4cc(Cl)ccc34)CC2)cc1 | i
CCOc1ccccc1NC(=O)Cc1csc(COc2cccc(C)c2)n1 | i
CC(C)c1ccc(CC(=O)N2CCC2(C)C(=O)NCc2cccc3ccccc23)cc1 (centres undefined) | i
CCOc1ccc(NC(=O)C2CCCN(c3nnc(-n4c(C)ccc4C)s3)C2)cc1 (centres undefined) | i
CC(=O)Nc1ccc(NC(=O)COC(=O)c2ccc([N+](=O)[O-])o2)cc1 | i
Cc1nn(CCCC(=O)NCc2cccc(Cl)c2)c(=O)c2c1sc1ccccc12 | i
CC(=O)Nc1nc(-c2ccc([N+](=O)[O-])cc2)cs1 | i
NC(=O)c1cc(C(=O)c2cccc(Cl)c2Cl)c[nH]1 | i
Cc1ccsc1CN(C(=O)c1oc2cc(Br)ccc2c1C)C1CCS(=O)(=O)C1 (centres undefined) | i
COc1ccccc1-c1c(C)nn2c(-c3ccccc3)cc(-c3ccccc3)nc12 | i
CC1CCCC(NC(=O)COC(=O)c2ccc([N+](=O)[O-])o2)C1C (centres undefined) | 13µM*
CN(C)c1ccc(C(=O)c2ccccc2C(=O)O)cc1[N+](=O)[O-] | i
CCc1ccc2nc(NC(=O)CCCc3cccs3)sc2c1 | i
CC(=O)N1CCN(C(=O)C2CCN(S(=O)(=O)c3ccccc3C(F)(F)F)CC2)CC1 | i
COc1ccc(NC(=O)Cn2c(=O)n(-c3cccc(C(F)(F)F)c3)c(=O)c3sccc32)cc1 | i
Cc1ccc(-c2noc(-c3nnn(CC(=O)Nc4cc(C)cc(C)c4)c3N)n2)cc1 | i
